Screens (PubChem BioAssay)
A selection: hits, their analogues and other compounds. The true share with any hit is near 2.9%.
Exocytosis inh: lytic granule exocytosis inhibition. inhibition, % at 10 µM. TALL-104 LAMP-1 surface exposure, flow cytometry; cells stimulated with thapsigargin and PMA. hit rate 0.66% among 360,000;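 active = inhibition above about 55%, limit read from the data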
B2AR ag: activates human beta-2 adrenergic receptor causing internalization. P07550. Am2.2-beta2AR cells, FAP receptor internalization, flow cytometry. response, % (test concentration not listed). hit rate 0.43% among 340,000. AID 504454;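 active = response above a set limit, near 3 SD of response in nonfluorescent compounds, cut at about 42% in these data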
Target sequence (P07550 whole entry, looked up): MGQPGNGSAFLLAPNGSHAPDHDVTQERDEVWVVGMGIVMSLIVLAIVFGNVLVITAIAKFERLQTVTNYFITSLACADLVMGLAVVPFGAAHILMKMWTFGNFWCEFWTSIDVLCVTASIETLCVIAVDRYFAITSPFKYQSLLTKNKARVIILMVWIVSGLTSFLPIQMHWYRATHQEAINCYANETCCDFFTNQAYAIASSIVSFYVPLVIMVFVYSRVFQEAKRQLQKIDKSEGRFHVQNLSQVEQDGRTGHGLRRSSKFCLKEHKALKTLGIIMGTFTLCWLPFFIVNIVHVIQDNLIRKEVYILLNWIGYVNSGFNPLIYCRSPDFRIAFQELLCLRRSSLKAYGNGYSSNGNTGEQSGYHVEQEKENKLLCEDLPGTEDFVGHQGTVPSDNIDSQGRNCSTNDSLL
PP1 inh: counter-screen for PP5 inhibitors: inhibitors of human PP1-alpha; P62136; purified PP1alpha, OMFP fluorescence; inhibition, % at 6.7 µM; hit rate 0.9% among 320,000; AID 2235;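 active = inhibition above the mean inhibition of all tested compounds plus 3 SD, computed separately for each screening campaign, cut at about 15% in these data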
GRK2 inh: inhibitors of human GRK2 displacing RNA aptamer | P25098 | bead flow cytometry, FAM-aptamer displacement from GRK2 | inhibition of aptamer binding, % at 10 µM | hit rate 0.59% among 330,000;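 active = inhibition of aptamer binding above 40%, roughly 3 SD of noise, on plates passing a quality check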;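 note: median bead fluorescence of bound FAM aptamer so fluorescent compounds give negative values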
NadD block: inhibitors of Staphylococcus aureus NadD. purified NadD enzyme, colorimetric absorbance read-out. inhibition, % at 20 µM. hit rate 0.78% among 360,000. AID 602399; in the data active = inhibition above about 26%
PP1 inh confirm: confirmation of human PP1 phosphatase inhibitors; shares compounds with PP1 inh; purified PP1alpha, OMFP substrate fluorescence; inhibition, % at 6.7 µM; hit rate 52% among 1,900;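 active = mean PP1 inhibition above a set limit taken from the earlier primary screen, cut at about 15% in these data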
PP5 inh counter: PP5 phosphatase inhibition, counter-screen for PP1 inhibitors; shares compounds with PP1 inh; purified PP5c, OMFP fluorescence; inhibition, % at 6.7 µM; hit rate 4% among 1,900;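 active = mean PP5 inhibition over triplicate wells above about 9.5% taken from the earlier PP1 screen, limit read from the data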
* = called active by the depositor; . = no result given.

SMILES	Exocytosis inh	B2AR ag	PP1 inh	GRK2 inh	NadD block	PP1 inh confirm	PP5 inh counter
COc1cc(/C=N/NC(=O)c2ccccc2O)ccc1OCC(=O)Nc1ccccc1	3	7	18*	0	7	16*	-8
CCOC(=O)c1sc(N2C(=O)C(O)=C(C(=O)c3ccco3)C2c2ccc(C)o2)nc1C (configuration not stated)	-15	10	23*	5	19	23*	2
C#CCOCCOCCOCCNc1nc(N2CCOCC2)nc(N2CCN(C(=O)CCCCCCCCCCNC(=O)[C@@H](CCSC)n3cc(CCO)nn3)CC2)n1	-13	11	-1	2	-5	.	.
Cc1cc2nc(C)c3c(n2n1)CCC3	0	-3	-6	2	-3	.	.
O=C(/C=C/c1ccccc1[N+](=O)[O-])c1ccccc1Br	7	57*	-3	0	-2	.	.
CC(C)c1ccc(NC2=CC(=O)CC(C)(C)C2)cc1	-4	16	-2	3	-8	.	.
Clc1cccc(Cl)c1CNc1ccc(N2CCCC2)cc1	.	.	19*	0	.	1	2
Cc1ccc(S(=O)(=O)N(CC(=O)N=Nc2c(O)[nH]c3ccccc23)c2ccc(C)c(C)c2)cc1	-2	-6	19*	7	32*	19*	1
N#Cc1ccc(C23CC4(C2)[C@H](CN(Cc2cccnc2)[C@@H]4c2ccccc2)C3c2ccccc2)cc1 (some centres not stated)	12	7	20*	0	17	17*	-2
CN(c1ccccc1)S(=O)(=O)c1nnc(NC(=O)C2CCCCC2)s1	2	5	3	4	1	.	.
CCCCC1=CC2=CC(=O)C(C)(OC(=O)CC)C(=O)C2=CN1CCc1c[nH]c2ccccc12 (configuration not stated)	-17	3	20*	0	15	3	8
O=C(COCC(=O)NCc1ccccc1)NCc1ccccc1	-1	-6	-3	3	-7	.	.
C/C(CC(=O)Nc1ccc(Cl)c(C(F)(F)F)c1)=N\NC(=O)c1cc2ccccc2cc1O	0	1	19*	2	36*	8	-3
COC(CNC(=O)c1ccc2c(c1)nc(C)n2-c1ccc(F)c(F)c1)OC	-1	-5	-1	2	3	.	.
COc1cccc(/C=C/C(=O)OCC(=O)Nc2nnc(-c3ccccc3)o2)c1	11	1	38*	4	7	25*	-1
Cc1cc(/C=C2\SC(=Nc3ccccc3)NC2=O)c(C)n1-c1ccc(S(N)(=O)=O)cc1	-1	18	18*	1	46*	7	0
Cc1ccc(OCCn2c(NC(=O)c3ccco3)nc3ccccc32)cc1	12	-5	-1	0	6	.	.
O=C(Nc1nc2n(n1)C(c1ccc(Cl)cc1)CC(c1ccc(Cl)cc1)N2)c1ccco1 (configuration not stated)	.	.	23*	0	.	16*	-2
Cc1ccc(NC(=O)COC(=O)c2nn(C)c(=O)c3ccccc23)cc1F	5	6	.	0	-2	.	.
O=C(Nc1cccc(Oc2ccccc2)c1)C1Cc2c(-c3ccccc3)ccnc2O1 (configuration not stated)	-2	.	.	.	3	.	.
N#C/C(=C(/O)c1ccc(Cl)c([N+](=O)[O-])c1)c1nc2ccccc2[nH]1	0	4	20*	0	-3	14	-1
CCN(Cc1ccccc1)c1ccc(/C=N/N=C(N)N)cc1	5	63*	18*	0	-3	3	-1
Cc1ccn2c(Nc3ccccc3C)c(-c3ccccn3)nc2c1	2	11	32*	1	-3	39*	3
COc1ccc(-c2cc(-c3ccc(Cl)cc3)c(C#N)c(SCC(=O)O)n2)cc1	7	3	48*	7	13	28*	0
O=C(COC(=O)/C=C/c1ccc(F)cc1)Nc1nnc(-c2ccccc2)o1	-3	6	18*	2	13	28*	-8
SMILES	Exocytosis inh	B2AR ag	PP1 inh	GRK2 inh	NadD block	PP1 inh confirm	PP5 inh counter
CNC(=O)c1c(O)c2cccc3c2n(c1=O)CCC3	-6	2	.	5	-2	.	.
Cc1cc2cc(CNC(=O)c3cc4ccccc4o3)ccc2n1C	.	.	22*	87*	.	9	-2
Cc1ccn2c(Nc3ccccc3)c(-c3ccccn3)nc2c1	0	17	31*	0	-2	33*	-1
COc1cc(C(=O)Nc2cc(-c3ccccc3)[nH]n2)cc(OC)c1OC	0	33	20*	7	4	17*	-3
COc1ccccc1C(=O)Nc1ccc(S(=O)(=O)N2CCC(C)CC2)cc1	6	2	0	0	-13	.	.
CC(=O)OCCCN1c2ccccc2Nc2nnc(-c3ccccc3)cc21	-1	-3	29*	1	-4	28*	-3
CCOc1ccc(CCNC(=O)C(CCC(N)=O)NC(=O)OCc2ccccc2)cc1OCC (configuration not stated)	-4	1	0	0	0	.	.
Cc1cc(Nc2cccc(C(=O)O)c2)n2ncnc2n1	6	4	1	2	0	.	.
Cc1ccc2oc3nc(C)c(C(=O)Nc4cccc(C(F)(F)F)c4)cc3c(=O)c2c1	1	9	-1	2	-2	.	.
COc1ccc(S(=O)(=O)N2CCN(C)CC2)cc1NC(=O)c1ccccc1	-4	1	5	3	5	.	.
Cc1cc2[nH]c(=O)c(=O)[nH]c2cc1S(=O)(=O)Nc1cccc(Cl)c1	5	6	-3	9	-9	.	.
Cc1cc(NC(=O)CCC(=O)N(Cc2cccs2)C(C)(C)C(=O)NC2CCCCC2)no1	-5	-7	0	1	5	.	.
O=C(Nc1cccc(NC(=O)c2ccc(Br)o2)n1)c1ccc(Br)o1	-4	13	35*	0	-2	31*	-4
COc1ccc(Cn2c(N)c(C#N)c3nc4ccccc4nc32)cc1	6	1	1	2	-2	.	.
O=C(O)c1n[nH]c2c1CC(C1CCCCC1)CC2 (configuration not stated)	-13	-4	19*	1	11	8	0
